Results reported in PubChem BioAssay (NCATS).
Several values for one entry are separate records, joined by “and”; a condition that tells them apart may be missing. Equal entries are not always repeated. Records with an inconclusive call do not appear. Activity calls are given as the source filed them. The call rests on the fitted dose curve; in most records, active means well fitted curve in the direction sought with a large enough effect; inconclusive means small, poorly fitted or top-dose-only effect, or another doubt; inactive means no such curve, though single readings can be large; an effect the other way counts as inactive or inconclusive.

Key:
[1] = target: Cellular tumor antigen p53 (Homo sapiens) (UniProt P04637); assay: Primary qHTS for small molecule compounds that upregulate eGFP-tagged delta133p53alpha (in N-terminal) cells. (AID 2060322); conditions: NCI-H358 eGFP-delta133p53alpha fluorescence, 24 h; activation: hits give high values; further: nearly all actives have a fitted effect of over 75% in size; further: potency means the concentration at half of the fitted maximal effect;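 on activation: cells pre-induced with doxycycline then dosed without doxycycline; series mostly up to about 56 µM; 0% = DMSO vehicle and 100% = reference activator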
Summary of the method: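 NCI-H358 cells pre-induced 24 h with 10 ng/ml doxycycline for eGFP-delta133p53alpha, plated dox-free and exposed 24 h at 37C to titrated compounds. Fixed, Hoechst-stained; gated GFP peak intensity by laser scanning cytometry, normalized to DMSO (0%) and 57.5 uM 5-azacytidine (100%).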

[2] = target: Aldehyde dehydrogenase, mitochondrial (Homo sapiens) (UniProt P05091); assay: qHTS for Inhibitors of the Aldehyde Dehydrogenase Family (ALDH2) Primary screen (AID 2061308);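 further: plate controls were vehicle for no effect and reference inhibitor for full effect; nearly all actives have a fitted effect of over 55% in size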
[3] = target: Retinaldehyde dehydrogenase 3 (Homo sapiens) (UniProt P47895); assay: qHTS for Inhibitors of the Aldehyde Dehydrogenase Family (ALDH1A3) Primary screen (AID 2061315);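 further: plate controls were DMSO vehicle for no effect and reference inhibitor for full effect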
[4] = BET inhibitor-based combinations targeting novel dependencies in MECOM-rearranged (r) AML: OCI-AML3 cell line (AID 2202232); conditions: Potency: OCI-AML3 viability; further: nearly all actives have a fitted effect of over 35% in size; further: potency means the concentration at half of the fitted maximal effect
Summary of the method: (§1)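 Here, 11-point titrations of each agent were applied to 500 seeded cells and incubated 48 hr; CellTiter-Glo signal, scaled against DMSO and empty wells, was integrated as AUC, then Z-scored within the individual line.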

[5] = BET inhibitor-based combinations targeting novel dependencies in MECOM-rearranged (r) AML: MV-4-11 cell line (AID 2202233); further: nearly all actives have a fitted effect of over 45% in size; further: potency means the concentration at half of the fitted maximal effect
Summary of the method: (§2)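 Normalized to DMSO and empty-well controls, the luminescence data from CellTiter-Glo after 48 hr drug exposure were fitted across 11 concentrations. Reported metrics are area under the dose-response curve and its Z-transformed form.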

[6] = BET inhibitor-based combinations targeting novel dependencies in MECOM-rearranged (r) AML: HNT-34 cell line (AID 2202234); further: nearly all actives have a fitted effect of over 35% in size; further: potency means the concentration at half of the fitted maximal effect
Summary of the method: as §2

[7] = BET inhibitor-based combinations targeting novel dependencies in MECOM-rearranged (r) AML: UCSD-AML1 cell line (AID 2202235); further: nearly all actives have a fitted effect of over 40% in size; further: potency means the concentration at half of the fitted maximal effect
Summary of the method: as §2

[8] = BET inhibitor-based combinations targeting novel dependencies in MECOM-rearranged (r) AML: AML-191 cell line (AID 2202236; further: nearly all actives have a fitted effect of over 35% in size; further: potency means the concentration at half of the fitted maximal effect)
Summary of the method: as §1

[9] = BET inhibitor-based combinations targeting novel dependencies in MECOM-rearranged (r) AML: AML-194 cell line (AID 2202237; further: nearly all actives have a fitted effect of over 40% in size; further: potency means the concentration at half of the fitted maximal effect)
Summary of the method: as §1

Cellular tumor antigen p53 (Homo sapiens), sequence (P04637 whole entry, looked up): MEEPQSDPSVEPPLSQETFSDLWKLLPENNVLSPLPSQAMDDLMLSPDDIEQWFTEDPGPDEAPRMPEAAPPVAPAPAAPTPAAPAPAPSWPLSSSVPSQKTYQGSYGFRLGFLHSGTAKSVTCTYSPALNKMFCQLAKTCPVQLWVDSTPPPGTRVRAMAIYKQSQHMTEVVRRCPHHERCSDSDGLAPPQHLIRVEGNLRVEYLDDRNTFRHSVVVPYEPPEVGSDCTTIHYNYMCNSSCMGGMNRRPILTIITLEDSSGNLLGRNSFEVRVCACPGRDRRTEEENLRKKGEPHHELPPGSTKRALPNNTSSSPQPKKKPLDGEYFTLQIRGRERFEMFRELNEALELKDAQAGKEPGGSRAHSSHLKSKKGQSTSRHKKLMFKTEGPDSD

SMILES | activation [1] | Potency [2] | Potency [3] | Potency [4] | Potency [5] | Potency [6] | Potency [7] | Potency [8] | Potency [9] | activity change, negative = inhibition [2] | activity change, negative = inhibition [3] | Potency [1]
O=C(O)[C@H](CC(=O)N1C[C@H]2CCCC[C@H]2C1)Cc1ccccc1 | 38.3% (inactive) | inactive | inactive | inactive | inactive | inactive | inactive | inactive | inactive |  |  | 
Cc1nc(N)ncc1-c1nc(N2CCOCC2)c2sc(C(C)(C)O)cc2n1 | 9.3% (inactive) | inactive | inactive | 0.105 µM (active) | 4.17 µM (active) |  | 1.32 µM (active) |  |  |  |  | 
CC(C)[C@@H](CS(=O)(=O)C(C)C)N1C(=O)[C@@](C)(CC(=O)O)C[C@H](c2cccc(Cl)c2)[C@H]1c1ccc(Cl)cc1 | 0.955% (inactive) and -3.88% (inactive) | inactive | inactive | 2.35 µM (active) | 1.86 µM (active) | 1.66 µM (active) | 1.86 µM (active) | 2.35 µM (active) | 2.35 µM (active) |  |  | 
O=C(Nc1ccc(OC(F)(F)F)cc1)c1sccc1NCc1ccnc2ccccc12 | 27.4% (inactive) | inactive | inactive | 5.25 µM (active) | 6.61 µM (active) | 10.5 µM (active) | 5.9 µM (active) | 8.33 µM (active) | 5.9 µM (active) |  |  | 
Cc1ccc(-c2ccc3c(ccc4sc5c(c43)NC[C@@H](C)NC5=O)n2)cn1 | 8.04% (inactive) | inactive | inactive | 18.6 µM (active) | 20.9 µM (active) | 26.3 µM (active) |  | 26.3 µM (active) | 26.3 µM (active) |  |  | 
O=C(c1ccc(Nc2nccc(-c3cc4ccccc4s3)n2)cc1)N1CCC(N2CCCC2)CC1 | -33.3% (inactive) | inactive | inactive | 18.6 µM (active) | 1.86 µM (active) | 5.25 µM (active) | 3.32 µM (active) | 7.42 µM (active) | 7.42 µM (active) |  |  | 
CNc1nccc(-c2cccnc2Oc2cc(C(=O)Nc3cccc(C(F)(F)F)c3)ccc2C)n1 | -0.576% (inactive) | inactive | inactive | 2.35 µM (active) | 2.95 µM (active) |  | 6.61 µM (active) | 6.61 µM (active) | 6.61 µM (active) |  |  | 
CN(C)CC(=O)N1CCC(c2ccc(NC(=O)c3ncc(C#N)[nH]3)c(C3=CCCCC3)c2)CC1 | -0.715% (inactive) | inactive | inactive |  | 0.148 µM (active) | 10.5 µM (active) | 5.25 µM (active) |  |  |  |  | 
COc1cc(F)c(F)c(Nc2ccc(I)cc2F)c1NS(=O)(=O)C1(C[C@H](O)CO)CC1 | 4.11% (inactive) | inactive | inactive | 0.166 µM (active) |  | 1.32 µM (active) | 0.662 µM (active) |  |  |  |  | 
CC(C)(C)Sc1c(CC(C)(C)C(=O)O)n(Cc2ccc(Cl)cc2)c2ccc(OCc3ccc4ccccc4n3)cc12 | 0% (inactive) | inactive | inactive |  | 26.3 µM (active) | 26.3 µM (active) |  |  |  |  |  | 
COc1cc2c(NC3CCN(C(C)C)CC3)nc(C3CCCCC3)nc2cc1OCCCN1CCCC1 | 27.1% (inactive) and 25.7% (inactive) | inactive | inactive |  | 8.33 µM (active) | 11.8 µM (active) | 11.8 µM (active) | 20.9 µM (active) | 14.8 µM (active) |  |  | 
Cc1cnc(CNC(=O)c2c(=O)c3ccc(N4CCCN(C)CC4)nc3n3c2sc2ccccc23)cn1 | 18.9% (inactive) and -1.79% (inactive) |  |  |  | 1.08 µM (active) |  |  |  |  | 8.69% [at 11.2 µM] (inactive) | 2.3% [at 11.2 µM] (inactive) | 
CCN(CCCOc1ccc2c(Nc3cc(CC(=O)Nc4cccc(F)c4)[nH]n3)ncnc2c1)CCOP(=O)(O)O | 15.2% (inactive) | inactive | inactive | 0.468 µM (active) |  |  | inactive |  | 0.662 µM (active) |  |  | 
CC(C)(C)c1cc(NC(=O)Nc2ccc(-c3cn4c(n3)sc3cc(OCCN5CCOCC5)ccc34)cc2)no1 | 10.5% (inactive) and 25% (inactive) | inactive | inactive | 4.68 µM (active) | 0.003 µM (active) |  | inactive |  | 14.8 µM (active) |  |  | 
CCn1c(=O)c(-c2ccn[nH]2)cc2c(C)nc(N)nc21 | 4.46% (inactive) | inactive | inactive |  | 5.25 µM (active) |  | 0.59 µM (active) |  |  |  |  | 
Nc1nccc(Oc2ccc(NC(=O)c3c[nH]cc(-c4ccc(F)cc4)c3=O)cc2F)c1Cl |  | inactive | inactive |  | 0.0372 µM (active) | 18.6 µM (active) |  |  |  |  |  | 43.2 µM (active) and 30.1 µM (active)
CN(NC(=O)CC(=O)NN(C)C(=S)c1ccccc1)C(=S)c1ccccc1 |  | inactive | inactive | 0.0525 µM (active) |  | 0.0148 µM (active) | 0.059 µM (active) | 0.0372 µM (active) | 0.0417 µM (active) |  |  | 861 nM (active)
CNC(=O)c1cc(Oc2ccc(NC(=O)Nc3ccc(Cl)c(C(F)(F)F)c3)c(F)c2)ccn1 | 8.41% (inactive) | inactive | inactive | 2.63 µM (active) |  | 10.5 µM (active) |  | 9.34 µM (active) |  |  |  | 
Nc1ncnc2c1C(=O)N(c1ccc(C3CCC(CC(=O)O)CC3)cc1)CCO2 (centres undefined) | 18.6% (inactive) | inactive | inactive |  | inactive | inactive | inactive | inactive |  |  |  | 
Cc1ccc(NC(=O)c2ccc(CN3CCNCC3)cc2)cc1Nc1nccc(-c2cccnc2)n1 | -16.1% (inactive) | inactive | inactive |  | 18.6 µM (active) | 2.63 µM (active) |  |  | 23.5 µM (active) |  |  | 

SMILES | activation [1] | Potency [2] | Potency [3] | Potency [4] | Potency [5] | Potency [6] | Potency [7] | Potency [8] | Potency [9] | activity change, negative = inhibition [2] | activity change, negative = inhibition [3] | Potency [1]
CS(=O)(=O)N1CCN(Cc2cc3nc(-c4cccc5[nH]ncc45)nc(N4CCOCC4)c3s2)CC1 | -25.9% (inactive) | inactive | inactive |  | 2.09 µM (active) |  |  |  |  |  |  | 
CCCS(=O)(=O)Nc1ccc(F)c(C(=O)c2c[nH]c3ncc(Cl)cc23)c1F | 27.8% (inactive) and 12.5% (inactive) | inactive | inactive | inactive |  | 11.8 µM (active) | inactive |  | inactive |  |  | 
CC1(C)CN(C(=O)c2ccc(-c3cccc4nc(NC(=O)C5CC5)nn34)cc2)C1 | 5% (inactive) | inactive | inactive | inactive |  | 18.6 µM (active) |  |  | inactive |  |  | 
COc1nccc(-c2c(-c3ccc(F)cc3)ncn2C2CCC(O)CC2)n1 (centres undefined) | 22% (inactive) and -24.1% (inactive) | inactive | inactive | 18.6 µM (active) |  |  |  | 18.6 µM (active) |  |  |  | 
Cc1ccccc1C(=O)c1ccc(Nc2ccc(Br)cc2N)cc1Cl | 19.2% (inactive) and -0.893% (inactive) | inactive | inactive |  | 18.6 µM (active) | 23.5 µM (active) | inactive |  | inactive |  |  | 
O=C(O)c1ccc(Nc2ncc3c(n2)-c2ccc(Cl)cc2C(c2c(F)cccc2F)=NC3)cc1 | 139% (inactive) and 6.25% (inactive) | inactive | inactive |  | 0.934 µM (active) |  |  |  |  |  |  | 
COc1ncc(-c2ccc3c(Nc4cc(Oc5cc(F)cc(F)c5)cc(C(=O)O)c4)c(S(=O)(=O)NC4CC4)cnc3c2)c(OC)n1 | -3.34% (inactive) | inactive | inactive | inactive |  | inactive | inactive | inactive | inactive |  |  | 
COc1cc2ncnc(-n3nc(-c4ccccn4)nc3N)c2cc1OC | 13.4% (inactive) | inactive | inactive |  | 1.48 µM (active) | 2.35 µM (active) | 4.68 µM (active) | 4.17 µM (active) | 6.61 µM (active) |  |  | 
N#CN1CCC[C@@H](n2nc(-c3ccc(Oc4ccc(F)cc4F)cc3)c(C(N)=O)c2N)C1 | -16.1% (inactive) | inactive | inactive | 10.5 µM (active) |  |  |  |  | inactive |  |  | 
O=C(O)c1ccc(O)c2ncc(N3CCOCC3)cc12 | 22.8% (inactive) | inactive | inactive | inactive |  |  |  |  | inactive |  |  | 
Nc1ncnc2c1ncn2[C@@H]1O[C@H](CO)C[C@H]1O |  | inactive | inactive | inactive | inactive |  |  | inactive | inactive |  |  | 12000 nM (active)
CC[C@@](C)(Nc1ccnc(-c2c[nH]c3ncccc23)n1)C(=O)NCC(F)(F)F | 18.8% (inactive) | inactive | inactive |  | 14.8 µM (active) | 14.8 µM (active) | 6.61 µM (active) |  |  |  |  | 
Fc1ccc(-c2nc(-c3ccccc3F)[nH]c2-c2ccncc2)cc1 | 17% (inactive) | inactive | inactive | inactive |  | inactive |  | inactive | inactive |  |  | 
Nc1nc(OCc2cc(Br)cs2)c2[nH]cnc2n1 | -5% (inactive) | inactive | inactive | 9.34 µM (active) |  |  | inactive |  | inactive |  |  | 
O=C(NC[C@H](O)CN1CCc2ccccc2C1)c1ccnc(NC2CCC2)c1 | 4.33% (inactive) | inactive | inactive | 0.0042 µM (active) |  | inactive | inactive | inactive |  |  |  | 
CC1(C)CCC(CN2CCN(c3ccc(C(=O)NS(=O)(=O)c4ccc(NCC5CCOCC5)c([N+](=O)[O-])c4)c(Oc4cnc5[nH]ccc5c4)c3)CC2)=C(c2ccc(Cl)cc2)C1 | -10.9% (inactive) | inactive | inactive | 3.72 µM (active) | 0.118 µM (active) |  |  | 18.6 µM (active) | 4.68 µM (active) |  |  | 
Nc1cccc(S(=O)(=O)N2CCCN(S(=O)(=O)c3ccc4c(c3)OCCO4)CC2)c1 | 17.7% (inactive) | inactive | inactive | inactive | inactive |  |  |  | inactive |  |  | 
Cc1cc(F)c(C(=O)Nc2cccc(-c3nncn3C(C)C)n2)cc1-n1cnc(C2CC2)c1 | 35% (inactive) | inactive | inactive |  | 10.5 µM (active) | 20.9 µM (active) |  | 18.6 µM (active) |  |  |  | 
Cc1csc(-c2nnc(Nc3ccc(Oc4ncccc4-c4ccnc(N)n4)cc3)c3ccccc23)c1 | 19.6% (inactive) | inactive | inactive | 1.86 µM (active) |  |  | 0.296 µM (active) |  |  |  |  | 
Cc1cc(-c2cc(OC(=O)c3ccccc3)ccc2Cl)cc2nnc(Nc3ccc(OCCN4CCCC4)cc3)nc12 | -29.5% (inactive) | inactive | inactive |  | inactive | 0.456 µM (active) |  | inactive |  |  |  | 
